Assay results as given in the supplement of paper PMC10849652.
Of roughly 8,800 targets only a part is listed; those with a hit were picked by preference. About 0.5% of all pairs of compound and target were hits.

Assays:
Assay in all cases: log2 fold change, soluble protein after heating vs DMSO (PISA); higher = thermal stabilisation; K562 lysate, 10 uM; active = over 0.2 and 3.5 SD of the protein, either way, in both replicates (recomputed)
lapatinib = compound: CS(=O)(=O)CCNCc1ccc(-c2ccc3ncnc(Nc4ccc(OCc5cccc(F)c5)c(Cl)c4)c3c2)o1 [lapatinib]
Procedure, shortened: (§1)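 Log-two fold change in thermal stability relative to solvent controls is reported from duplicates. For each sample, crude K562 extract from dounce-homogenised pellets in PBS pH 7.4 with 1 mM MgCl2, at 1 mg/mL protein, was treated with 10 μM compound for 30 min. Aliquots heated for 3 min across 48°C-58°C were pooled, brought to 0.5% NP-40 at 4°C and cleared at 21,000xg for 90 min. The supernatant was quantified by TMTpro 16plex LC-MS/MS with channel sums equalised.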

pictilisib = compound: CS(=O)(=O)N1CCN(Cc2cc3nc(-c4cccc5[nH]ncc45)nc(N4CCOCC4)c3s2)CC1 [pictilisib]
Procedure, shortened: as §1

crizotinib = compound: C[C@@H](Oc1cc(-c2cnn(C3CCNCC3)c2)cnc1N)c1c(Cl)ccc(F)c1Cl [crizotinib]
Procedure, shortened: as §1

[1] = compound: C[C@H](C1=CC=C(C=C1)C(=O)NC2=C3C=CNC3=NC=C2)N
Procedure, shortened: as §1

gandotinib = compound: Cc1cc(Nc2cc(CN3CCOCC3)c3nc(C)c(Cc4ccc(Cl)cc4F)n3n2)n[nH]1 [gandotinib]
Procedure, shortened: as §1

tozasertib = compound: Cc1cc(Nc2cc(N3CCN(C)CC3)nc(Sc3ccc(NC(=O)C4CC4)cc3)n2)n[nH]1 [tozasertib]
Procedure, shortened: as §1

doramapimod = compound: Cc1ccc(-n2nc(C(C)(C)C)cc2NC(=O)Nc2ccc(OCCN3CCOCC3)c3ccccc23)cc1 [doramapimod]
Procedure, shortened: as §1

bafetinib = compound: Cc1ccc(NC(=O)c2ccc(CN3CC[C@H](N(C)C)C3)c(C(F)(F)F)c2)cc1Nc1nccc(-c2cncnc2)n1 [bafetinib]
Procedure, shortened: as §1

[2] = compound: Cc1cccc(CC(=O)N2CCc3c2ccc(-c2cn(C)c4ncnc(N)c24)c3F)n1
Procedure, shortened: as §1

duvelisib = compound: C[C@H](Nc1ncnc2nc[nH]c12)c1cc2cccc(Cl)c2c(=O)n1-c1ccccc1 [duvelisib]
Procedure, shortened: as §1

Measured: log2 fold change

TMEM177 (UniProt Q53S58)
inactive: lapatinib 0.018 | pictilisib 0.002 | crizotinib 0.053 | [1] -0.005 | gandotinib -0.125 | tozasertib -0.016 | doramapimod -0.056 | bafetinib -0.059 | [2] -0.013

THADA (UniProt Q6YHU6)
inactive: lapatinib -0.042 | pictilisib -0.06 | crizotinib -0.073 | [1] -0.041 | duvelisib -0.02 | gandotinib -0.064 | tozasertib -0.003 | doramapimod -0.002 | bafetinib -0.041 | [2] 0.086

TRIM33 (UniProt H0Y612)
inactive: lapatinib -0.078 | pictilisib 0.044 | crizotinib 0.004 | [1] -0.093 | duvelisib 0.012 | gandotinib 0.019 | tozasertib 0.07 | doramapimod 0.001 | bafetinib -0.077 | [2] 0.039

TFIP11 (UniProt Q9UBB9)
inactive: lapatinib -0.032 | pictilisib 0.061 | crizotinib -0.085 | [1] -0.031 | duvelisib -0.053 | gandotinib -0.097 | tozasertib 0.051 | doramapimod 0.043 | bafetinib -0.114 | [2] 0.06

UBE3B (UniProt Q7Z3V4)
UniProt Q7Z3V4, sequence (Q7Z3V4 whole entry, looked up): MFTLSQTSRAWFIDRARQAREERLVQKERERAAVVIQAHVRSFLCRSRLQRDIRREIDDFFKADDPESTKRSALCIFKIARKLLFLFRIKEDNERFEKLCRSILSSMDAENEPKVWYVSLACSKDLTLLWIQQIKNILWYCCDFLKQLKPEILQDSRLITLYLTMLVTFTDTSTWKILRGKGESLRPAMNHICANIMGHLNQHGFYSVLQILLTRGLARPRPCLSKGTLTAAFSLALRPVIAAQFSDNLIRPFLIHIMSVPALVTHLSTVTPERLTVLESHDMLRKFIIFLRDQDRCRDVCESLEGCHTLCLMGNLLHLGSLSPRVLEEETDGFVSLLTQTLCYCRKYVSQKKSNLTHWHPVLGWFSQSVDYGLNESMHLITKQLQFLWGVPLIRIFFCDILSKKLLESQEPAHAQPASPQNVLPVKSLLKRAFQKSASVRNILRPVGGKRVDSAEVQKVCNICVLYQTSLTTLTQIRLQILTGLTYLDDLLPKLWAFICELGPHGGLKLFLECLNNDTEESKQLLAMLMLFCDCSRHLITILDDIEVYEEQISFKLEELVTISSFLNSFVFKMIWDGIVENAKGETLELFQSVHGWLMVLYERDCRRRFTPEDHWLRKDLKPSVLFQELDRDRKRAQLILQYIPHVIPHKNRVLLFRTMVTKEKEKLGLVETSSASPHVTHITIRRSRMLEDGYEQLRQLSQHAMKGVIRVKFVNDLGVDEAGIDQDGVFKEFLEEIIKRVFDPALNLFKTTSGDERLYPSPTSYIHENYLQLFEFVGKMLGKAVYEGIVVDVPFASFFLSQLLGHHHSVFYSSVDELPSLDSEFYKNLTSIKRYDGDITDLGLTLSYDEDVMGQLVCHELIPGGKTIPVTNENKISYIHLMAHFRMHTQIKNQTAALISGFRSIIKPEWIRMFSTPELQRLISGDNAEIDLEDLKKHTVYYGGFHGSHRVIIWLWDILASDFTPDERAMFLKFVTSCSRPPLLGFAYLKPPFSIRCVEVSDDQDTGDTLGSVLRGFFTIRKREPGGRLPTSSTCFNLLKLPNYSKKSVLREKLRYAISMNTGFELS
inactive: lapatinib -0.019 | pictilisib 0.025 | crizotinib -0.027 | [1] -0.174 | duvelisib 0.136 | gandotinib -0.17 | tozasertib -0.005 | doramapimod 0.083 | bafetinib -0.082 | [2] 0.203

TTLL12 (UniProt Q14166)
inactive: lapatinib -0.002 | pictilisib -0.02 | crizotinib -0.039 | [1] 0.014 | duvelisib 0.015 | gandotinib -0.091 | tozasertib 0.023 | doramapimod 0.016 | bafetinib -0.004 | [2] 0.014

TUBB4A (UniProt M0QYM7)
active: [1] -1.05
inactive: lapatinib -0.009 | pictilisib -0.067 | crizotinib -0.176 | gandotinib 0.39 | tozasertib 0.138 | doramapimod 0.116 | bafetinib -0.516 | [2] 0.42

TMSB4X (UniProt P62328)
UniProt P62328, sequence (P62328 whole entry, looked up): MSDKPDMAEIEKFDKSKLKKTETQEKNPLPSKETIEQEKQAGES
inactive: lapatinib 0.12 | pictilisib -0.553 | crizotinib 0.015 | [1] -0.132 | gandotinib 0.65 | tozasertib 0.123 | doramapimod -0.24 | bafetinib -0.546 | [2] -0.166

UCHL5 (UniProt Q5LJA9)
inactive: lapatinib 0.027 | pictilisib 0.001 | crizotinib -0.036 | [1] -0.07 | duvelisib 0.082 | gandotinib -0.074 | tozasertib 0.003 | doramapimod 0.067 | bafetinib -0.07 | [2] -0.156

TMEM14C (UniProt Q9P0S9)
UniProt Q9P0S9, sequence (Q9P0S9 whole entry, looked up): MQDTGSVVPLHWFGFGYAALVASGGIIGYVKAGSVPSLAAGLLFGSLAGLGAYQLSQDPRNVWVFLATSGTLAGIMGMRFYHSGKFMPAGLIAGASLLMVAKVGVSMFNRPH
inactive: lapatinib 0.123 | pictilisib 0.162 | crizotinib -0.087 | duvelisib 0.016 | tozasertib -0.099 | doramapimod 0.002 | bafetinib -0.094

TMEM164 (UniProt Q5U3C3)
inactive: lapatinib -0.166 | pictilisib 0.186 | crizotinib -0.03 | duvelisib 0.131 | gandotinib 0.27 | tozasertib -0.091 | doramapimod -0.173 | bafetinib -0.05 | [2] 0.512
active: [1] -0.789

UBE2H (UniProt P62256)
UniProt P62256, sequence (P62256 whole entry, looked up): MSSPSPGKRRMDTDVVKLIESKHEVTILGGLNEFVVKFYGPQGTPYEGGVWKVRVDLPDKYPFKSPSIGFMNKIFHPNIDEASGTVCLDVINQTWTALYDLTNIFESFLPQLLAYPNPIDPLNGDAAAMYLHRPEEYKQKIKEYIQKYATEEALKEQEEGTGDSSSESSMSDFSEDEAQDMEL
inactive: lapatinib 0.002 | pictilisib -0.022 | crizotinib 0.011 | [1] 0.174 | duvelisib 0.016 | gandotinib -0.172 | tozasertib 0.024 | doramapimod 0.003 | bafetinib 0.009 | [2] -0.188

TMEM161B (UniProt Q8NDZ6)
inactive: lapatinib -0.057 | pictilisib -0.05 | crizotinib 0.007 | [1] 0.009 | tozasertib 0.009 | doramapimod -0.03 | bafetinib 0.007 | [2] 0.077
active: gandotinib -0.289

TRAPPC9 isoform 2 (UniProt Q96Q05)
inactive: lapatinib -0.02 | pictilisib 0.012 | crizotinib -0.084 | [1] -0.053 | duvelisib -0.038 | gandotinib -0.037 | tozasertib 0.037 | doramapimod 0.029 | bafetinib -0.026 | [2] 0.021

TCF20 (UniProt Q9UGU0)
UniProt Q9UGU0, sequence (Q9UGU0 whole entry, looked up): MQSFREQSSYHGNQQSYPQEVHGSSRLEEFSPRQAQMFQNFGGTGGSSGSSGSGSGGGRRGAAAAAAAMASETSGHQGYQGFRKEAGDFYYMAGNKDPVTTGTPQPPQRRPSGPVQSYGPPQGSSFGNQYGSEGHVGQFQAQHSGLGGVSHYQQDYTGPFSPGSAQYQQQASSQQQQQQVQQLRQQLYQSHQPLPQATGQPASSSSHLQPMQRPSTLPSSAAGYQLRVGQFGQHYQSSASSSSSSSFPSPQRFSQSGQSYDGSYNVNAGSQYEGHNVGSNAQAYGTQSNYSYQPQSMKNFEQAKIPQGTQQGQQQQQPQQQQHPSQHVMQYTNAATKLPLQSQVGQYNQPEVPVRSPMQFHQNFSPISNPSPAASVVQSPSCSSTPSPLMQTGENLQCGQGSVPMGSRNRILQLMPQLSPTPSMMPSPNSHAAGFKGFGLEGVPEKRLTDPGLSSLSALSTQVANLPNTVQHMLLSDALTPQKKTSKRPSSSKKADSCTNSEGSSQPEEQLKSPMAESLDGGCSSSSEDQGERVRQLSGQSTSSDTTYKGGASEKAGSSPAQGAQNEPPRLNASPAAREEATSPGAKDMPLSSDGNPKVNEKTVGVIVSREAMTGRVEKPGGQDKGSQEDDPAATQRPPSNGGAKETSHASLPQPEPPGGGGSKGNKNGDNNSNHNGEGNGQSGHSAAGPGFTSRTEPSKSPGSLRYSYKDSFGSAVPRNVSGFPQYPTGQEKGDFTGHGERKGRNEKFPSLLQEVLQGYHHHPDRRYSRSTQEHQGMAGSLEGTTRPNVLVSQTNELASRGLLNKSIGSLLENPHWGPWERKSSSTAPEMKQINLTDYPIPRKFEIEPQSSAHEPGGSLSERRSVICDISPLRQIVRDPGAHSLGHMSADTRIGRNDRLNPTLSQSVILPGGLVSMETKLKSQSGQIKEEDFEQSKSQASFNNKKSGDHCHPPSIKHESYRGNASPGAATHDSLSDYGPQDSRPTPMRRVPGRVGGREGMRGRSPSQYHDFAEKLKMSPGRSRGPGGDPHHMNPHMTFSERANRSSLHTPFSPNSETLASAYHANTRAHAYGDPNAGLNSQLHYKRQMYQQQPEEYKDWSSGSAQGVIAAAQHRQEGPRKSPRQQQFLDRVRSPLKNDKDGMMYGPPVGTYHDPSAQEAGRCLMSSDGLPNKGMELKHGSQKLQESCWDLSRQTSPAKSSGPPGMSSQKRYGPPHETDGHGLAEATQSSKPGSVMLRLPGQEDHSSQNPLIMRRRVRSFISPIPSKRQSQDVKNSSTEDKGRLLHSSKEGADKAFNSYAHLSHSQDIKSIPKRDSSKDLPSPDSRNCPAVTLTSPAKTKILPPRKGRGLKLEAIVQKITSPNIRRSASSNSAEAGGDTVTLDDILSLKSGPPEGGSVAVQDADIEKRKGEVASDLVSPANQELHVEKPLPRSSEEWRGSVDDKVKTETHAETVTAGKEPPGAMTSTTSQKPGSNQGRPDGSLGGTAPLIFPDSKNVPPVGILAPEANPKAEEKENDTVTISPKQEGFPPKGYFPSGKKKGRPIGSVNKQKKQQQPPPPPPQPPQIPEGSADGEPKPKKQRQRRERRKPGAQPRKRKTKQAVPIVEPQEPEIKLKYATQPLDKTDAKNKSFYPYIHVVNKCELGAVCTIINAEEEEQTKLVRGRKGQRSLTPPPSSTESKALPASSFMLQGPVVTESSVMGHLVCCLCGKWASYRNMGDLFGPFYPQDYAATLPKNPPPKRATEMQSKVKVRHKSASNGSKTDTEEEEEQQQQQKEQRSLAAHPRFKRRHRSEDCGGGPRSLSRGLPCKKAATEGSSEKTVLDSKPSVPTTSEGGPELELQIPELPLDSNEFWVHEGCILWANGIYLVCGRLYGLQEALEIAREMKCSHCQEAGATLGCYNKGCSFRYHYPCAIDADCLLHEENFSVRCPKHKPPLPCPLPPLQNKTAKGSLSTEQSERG
inactive: lapatinib -0.049 | pictilisib -0.034 | crizotinib 0.019 | [1] 0.011 | duvelisib 0.094 | gandotinib 0.108 | doramapimod -0.032 | bafetinib -0.001 | [2] -0.005

TPM1 isoform 4 (UniProt P09493)
inactive: lapatinib 0.032 | pictilisib -0.051 | crizotinib 0.001 | [1] 0.061 | duvelisib -0.029 | gandotinib -0.142 | tozasertib 0.013 | doramapimod 0.012 | bafetinib 0.011 | [2] -0.142

TRIM33 isoform 2 (UniProt Q9UPN9)
inactive: lapatinib -0.034 | pictilisib 0.008 | crizotinib -0.015 | [1] -0.07 | duvelisib -0.002 | gandotinib -0.023 | tozasertib 0.011 | doramapimod 0.021 | bafetinib -0.038 | [2] 0.056

TMEM167B (UniProt Q9NRX6)
UniProt Q9NRX6, sequence (Q9NRX6 whole entry, looked up): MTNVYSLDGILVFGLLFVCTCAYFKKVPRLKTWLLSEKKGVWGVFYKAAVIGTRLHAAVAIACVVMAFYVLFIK
active: [1] -0.339
inactive: lapatinib -0.045 | pictilisib -0.034 | crizotinib 0.006 | gandotinib 0.133 | tozasertib -0.003 | doramapimod -0.083 | bafetinib -0.075 | [2] 0.128

TUBB6 (UniProt K7ES63)
inactive: lapatinib -0.1 | pictilisib 0.021 | crizotinib -0.277 | [1] -0.178 | gandotinib 0.042 | tozasertib 0.122 | doramapimod 0.2 | bafetinib -0.278 | [2] 0.253

TASP1 (UniProt Q9H6P5)
UniProt Q9H6P5, sequence (Q9H6P5 whole entry, looked up): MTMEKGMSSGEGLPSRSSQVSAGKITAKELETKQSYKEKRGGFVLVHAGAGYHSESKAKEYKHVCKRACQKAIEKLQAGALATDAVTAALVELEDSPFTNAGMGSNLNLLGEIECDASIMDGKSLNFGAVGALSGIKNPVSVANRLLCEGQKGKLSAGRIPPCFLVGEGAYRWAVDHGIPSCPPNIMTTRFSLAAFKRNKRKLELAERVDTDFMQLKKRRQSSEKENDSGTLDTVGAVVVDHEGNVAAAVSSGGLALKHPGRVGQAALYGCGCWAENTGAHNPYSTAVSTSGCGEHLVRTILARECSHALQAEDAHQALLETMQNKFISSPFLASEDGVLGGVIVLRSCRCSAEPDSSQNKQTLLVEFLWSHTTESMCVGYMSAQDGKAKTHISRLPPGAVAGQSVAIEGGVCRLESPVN
inactive: lapatinib 0.009 | pictilisib -0.217 | crizotinib -0.086 | duvelisib 0 | tozasertib -0.002 | doramapimod 0.053 | bafetinib -0.235

TMEM263 (UniProt Q8WUH6)
inactive: lapatinib 0.149 | pictilisib 0.015 | crizotinib 0.06 | [1] -0.072 | duvelisib 0.02 | gandotinib 0.178 | tozasertib -0.066 | doramapimod 0.112 | bafetinib -0.028 | [2] 0.208

TFCP2 (UniProt Q12800)
UniProt Q12800, sequence (Q12800 whole entry, looked up): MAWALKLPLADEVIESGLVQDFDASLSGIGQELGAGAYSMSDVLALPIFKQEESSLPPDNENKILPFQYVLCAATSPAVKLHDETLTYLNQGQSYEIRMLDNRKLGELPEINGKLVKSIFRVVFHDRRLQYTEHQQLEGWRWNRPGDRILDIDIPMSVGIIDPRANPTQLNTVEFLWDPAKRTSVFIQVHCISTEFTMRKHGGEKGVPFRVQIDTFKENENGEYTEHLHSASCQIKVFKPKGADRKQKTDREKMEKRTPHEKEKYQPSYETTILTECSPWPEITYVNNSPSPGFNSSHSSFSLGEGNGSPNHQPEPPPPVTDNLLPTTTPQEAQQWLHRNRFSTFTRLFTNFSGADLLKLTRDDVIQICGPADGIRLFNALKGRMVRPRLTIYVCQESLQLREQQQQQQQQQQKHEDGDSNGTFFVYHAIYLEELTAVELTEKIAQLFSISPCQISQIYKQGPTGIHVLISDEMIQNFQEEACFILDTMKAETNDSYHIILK
inactive: lapatinib 0.043 | pictilisib 0.083 | crizotinib -0.093 | [1] 0 | duvelisib -0.016 | gandotinib 0.098 | tozasertib 0.021 | doramapimod 0.168 | bafetinib -0.075 | [2] 0.004

TENM4 (UniProt Q6N022)
inactive: lapatinib -0.169 | pictilisib -0.065 | crizotinib -0.07 | [1] 0.415 | gandotinib -0.028 | doramapimod -0.068 | bafetinib -0.148 | [2] -0.032

UBE4A isoform 2 (UniProt Q14139)
inactive: lapatinib -0.019 | pictilisib -0.007 | crizotinib -0.059 | [1] -0.009 | duvelisib 0.016 | gandotinib -0.15 | tozasertib 0 | doramapimod 0.004 | bafetinib -0.054 | [2] 0.043

TNIK (UniProt C9J338)
active: [1] -0.443
inactive: lapatinib -0.042 | pictilisib -0.023 | crizotinib -0.075 | duvelisib 0.115 | gandotinib 0.344 | tozasertib 0.012 | doramapimod 0.005 | bafetinib -0.258 | [2] 0.344

TSPAN13 (UniProt O95857)
active: [1] -0.387
inactive: lapatinib 0.017 | pictilisib 0.015 | crizotinib 0.011 | duvelisib -0.241 | gandotinib 0.32 | tozasertib -0.207 | doramapimod 0.119 | bafetinib 0.038 | [2] 0.055

UFSP2 (UniProt Q9NUQ7)
UniProt Q9NUQ7, sequence (Q9NUQ7 whole entry, looked up): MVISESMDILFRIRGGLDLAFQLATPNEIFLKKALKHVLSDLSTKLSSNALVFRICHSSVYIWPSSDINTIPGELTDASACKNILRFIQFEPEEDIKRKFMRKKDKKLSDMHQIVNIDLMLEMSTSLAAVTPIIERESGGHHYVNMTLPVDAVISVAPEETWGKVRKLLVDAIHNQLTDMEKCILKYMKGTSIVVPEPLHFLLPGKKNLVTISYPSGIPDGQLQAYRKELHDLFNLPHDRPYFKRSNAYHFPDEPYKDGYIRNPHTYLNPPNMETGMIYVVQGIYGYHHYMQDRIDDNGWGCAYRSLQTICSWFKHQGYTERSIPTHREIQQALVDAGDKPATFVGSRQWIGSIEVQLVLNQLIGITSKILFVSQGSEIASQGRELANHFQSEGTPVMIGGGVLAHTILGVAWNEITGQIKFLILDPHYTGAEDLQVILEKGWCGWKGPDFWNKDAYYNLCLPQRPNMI
inactive: lapatinib -0.02 | pictilisib -0.008 | crizotinib -0.022 | [1] -0.012 | duvelisib 0.009 | gandotinib -0.004 | tozasertib 0.017 | doramapimod 0.002 | bafetinib -0.028 | [2] 0.017

UBE2L6 (UniProt O14933)
UniProt O14933, sequence (O14933 whole entry, looked up): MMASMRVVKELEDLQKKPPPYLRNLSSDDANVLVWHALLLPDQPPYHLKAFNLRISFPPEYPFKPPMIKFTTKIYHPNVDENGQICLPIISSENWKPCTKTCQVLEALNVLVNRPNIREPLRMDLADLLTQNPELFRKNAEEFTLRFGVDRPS
inactive: lapatinib 0.059 | pictilisib 0.062 | crizotinib -0.014 | [1] 0.088 | duvelisib 0.033 | gandotinib -0.105 | tozasertib 0.109 | doramapimod -0.013 | bafetinib -0.267 | [2] -0.024

TTC27 (UniProt Q6P3X3)
inactive: lapatinib -0.01 | pictilisib 0.005 | crizotinib -0.041 | [1] -0.033 | duvelisib 0.04 | gandotinib -0.129 | tozasertib 0.004 | doramapimod 0.048 | bafetinib -0.066 | [2] 0.04

TUBB6 (UniProt Q9BUF5)
inactive: lapatinib -0.038 | pictilisib -0.015 | crizotinib -0.056 | [1] 0.003 | duvelisib 0.009 | gandotinib -0.009 | tozasertib -0.02 | doramapimod -0.047 | bafetinib -0.023 | [2] -0.018
